# Measurements from PubChem BioAssay (NCATS).
# “And” between values parts separate entries of the source, which are not always exact repeats. Equal entries are not always repeated. Records with an inconclusive call do not appear. The source made the active and inactive calls. Unless noted, calls come from the whole dose curve; as a rule, active = well fitted curve in the direction sought with a large enough effect; inconclusive = small, poorly fitted or top-dose-only effect, or another doubt; inactive = no such curve, though single readings can be large; an effect the other way counts as inactive or inconclusive.
# Legend:
# [1] = molecular target: Glucocorticoid receptor (Homo sapiens) (UniProt P04150); test: GR-GFP Redistribution (AID 450;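 active = compounds whose dose series gives a full or clear partial fitted curve of increased nuclear translocation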; note: potency is the fitted concentration of half-maximal effect); conditions: U2OS GR-GFP nuclear translocation, laser cytometry, 2 h
# [2] = molecular target: Glucocorticoid receptor (Homo sapiens) (UniProt P04150); test: GR-EFC Redistribution (AID 451; calls by dose curve; note: potency is the fitted concentration of half-maximal effect); conditions: CHO-K1 GR-EFC translocation, beta-gal luminescence, 2 h
# How it was run: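 Translocation of GR-ED fusion to nuclear EA restores b-gal, read by luminescence after 1 h room-temperature detection. Engineered CHO-K1 biosensor cells, 1,000/well, exposed 2 h at 37 C to titrations up to 46 uM final.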
# [3] = molecular target: Mitogen-activated protein kinase 10 (Mus musculus) (UniProt Q61831); test: JNK3 AlphaScreen Assay (AID 530; active = well fitted curve in either direction with a large enough effect, not every such curve was filed as active;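 note: kinase came from lysate of stimulated human HepG2 cells; signal reports phosphorylation of biotinylated GST-cJun 1-79 at Ser73 with 10 µM ATP; % is set by controls: 0 for no effect and ±100 for the full control effect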)
# How it was run: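 Kinase buffer: 20 mM Tris-HCl pH 7.6, 10 mM MgCl2, 1 mM DTT, 0.1 mM Na3VO4, 0.01% Tween-20; ATP 10 uM. Substrate biotin-GST-cJun(1-79), enzyme from activated HepG2 lysates. Detection by Ser73 phospho-antibody AlphaScreen.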
# [4] = qHTS Assay for Lipid Storage Modulators (AID 1519; calls by dose curve); conditions: Drosophila S3 cells, BODIPY lipid droplet/cell ratio, laser cytometry, cells loaded with oleic acid
# How it was run: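 Cells seeded at 5,000 per well were treated with compounds over a concentration series and loaded with oleic acid (400 uM, as added). Lipid droplet fluorescence (488 nm excitation, 500-530 nm channel) was read by laser-scanning cytometry and normalized to 20 uM Triacsin C.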
# [5] = molecular target: ATP-dependent 6-phosphofructokinase (Trypanosoma brucei brucei) (UniProt O15648); test: qHTS Assay to Find Inhibitors of T. brucei phosphofructokinase: hit validation (AID 492961);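 note: luminescence reports ADP formed as PFK phosphorylates fructose-6-phosphate with ATP; % is set by controls: 0 for no effect and ±100 for the full control effect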
# How it was run: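 ADP-Glo luminescence read-out of ADP formed by 1.25 nM PFK from 0.1 mM ATP and 0.5 mM F6P (TEA pH 8.0, 45 min, RT). Compounds titrated; activity normalized to no-enzyme and full-enzyme controls.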
# [6] = molecular target: Luciferin 4-monooxygenase (Photinus pyralis) (UniProt P08659); test: Biochemical firefly luciferase enzyme assay for NPC (AID 624030);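 note: purified P. pyralis luciferase at 10 nM with luciferin and ATP substrate; 0% = DMSO and -100% = full luciferase inhibition by PTC124 control; nearly all actives have a fitted effect of over 70% in size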
# How it was run: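 Direct inhibition of firefly luciferase enzyme (10 nM final, 50 mM Tris Acetate) assessed by luminescence within 5 minutes. Percent activity scaled between DMSO and PTC124 positive control, with concentration-effect curves classified by fit quality and response.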
# [7] = S16 Schwann cell viability assay (CellTiter-Glo assay) (AID 624031);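 note: native untransfected S16 rat Schwann cells; cellular ATP luminescence as a viability measure; plate controls were DMSO-treated cells for no effect and cell-free wells for full effect; nearly all actives have a fitted effect of over 70% in size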
# How it was run: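 Rat S16 Schwann cells without reporter constructs received compound or DMSO for 24 h at 37 °C under 5% CO2. Cellular ATP was then quantified by CellTiter-Glo luminescence, with vehicle wells defined as 0% activity and cell-free wells as reference.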
# [8] = S16 Schwann cell PMP22 intronic element firefly luciferase assay (AID 624032);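 note: plate controls were DMSO for no effect and PTC124 positive control mean for full effect; nearly all actives have a fitted effect of over 30% in size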
# How it was run: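 Luciferase reporter of PMP22 intronic-element expression in stably transfected S16 rat Schwann cells, read by ONE-Glo luminescence after 24 h compound exposure at 37 C. Activity scaled between DMSO (0%) and positive-control PTC124; concentration-effect curves quality-classified.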
# [9] = qHTS profiling for inhibitors of Plasmodium falciparum proliferation (AID 504749); note: potency is the fitted concentration of half-maximal effect;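 for activity, negative = inhibition: 0% = DMSO vehicle and full inhibition = artemisinin control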; for all read-outs here: nearly all actives have a fitted effect of over 60% in size; conditions: P. falciparum in erythrocytes, SYBR Green DNA, 72 h; for activity, negative = inhibition: at 12.8 µM (top of the series)
# How it was run: (§1)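 In a 72 h erythrocytic culture (37 C, humidified, 5% CO2) at 2.5% hematocrit and 0.3% starting parasitemia, compounds were tested; SYBR Green I in detergent lysis buffer stained parasite DNA overnight.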
# [10] = test system: CP262; test: as above; conditions: P. falciparum in erythrocytes, SYBR Green DNA, 72 h; series mostly up to 28.7 µM
# How it was run: as §1
# [11] = test system: ECU; test: as above; conditions: P. falciparum in erythrocytes, SYBR Green DNA, 72 h; series mostly up to 28.7 µM
# How it was run: as §1
# [12] = test system: HB3; test: as above; conditions: P. falciparum in erythrocytes, SYBR Green DNA, 72 h; series mostly up to 28.7 µM
# How it was run: as §1
# [13] = molecular target: Cytochrome P450 1A2 (Homo sapiens) (UniProt P05177); test: p450-cyp1a2 (AID 410; calls by dose curve;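 note: -100% = full effect of reference inhibitor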)
# How it was run: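 20nM CYP1A2, 100uM Luciferin-ME (=Km), 100mM KPO4; cpd 10 min RT; +NADPH regen, 60 min RT; stop/detect 20 min; luminescence. Normalized to furafylline 57 uM = full inhibition.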
# [14] = molecular target: 3',5'-cyclic-AMP phosphodiesterase 4B (Homo sapiens) (UniProt Q07343); test: qHTS Assay for Inhibitors of PDE-IV (AID 607; active = well fitted activation curve with a large enough effect in the main read-out, with a control signal flat, not every such curve was filed as active; note: % of control where 0% means no effect)
# How it was run: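 Cell-based read-out of cAMP via a modified cyclic nucleotide-gated channel and membrane potential dye (535/590 nm) in HEK293 cells expressing PDE4 endogenously. Compounds tested up to 22.9 uM final; 100 uM RO 20-1724 reference.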
# [15] = molecular target: Cytochrome P450 3A4 (Homo sapiens) (UniProt P08684); test: qHTS Assay for Activators of Cytochrome P450 3A4 (AID 885); note: nearly all actives have a fitted effect of over 65% in size
# How it was run: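 Luminescent readout of luciferin formed from 25 uM Luciferin-PPXE (KM level) by 20 nM CYP3A4 in 200 mM KPO4, with 60 min NADPH-driven reaction at room temperature after 10 min compound exposure. Ketoconazole (57 uM) defined 100% inhibition.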
# [16] = molecular target: Ubiquitin carboxyl-terminal hydrolase 1 (Homo sapiens) (UniProt O94782); test: Inhibitors of USP1/UAF1: Pilot qHTS (AID 504865);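 note: rhodamine fluorescence freed from ubiquitin-rhodamine substrate followed over time; top concentration of the series differs between compounds; % is set by controls: 0 for no effect and ±100 for the full control effect; nearly all actives have a fitted effect of over 35% in size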
# How it was run: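 Kinetic fluorescence assay: 1nM USP1/UAF1, 15 min compound preincubation, then 150nM Ub-Rho; 480/540 nm.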
# [17] = test system: 3D7; test: qHTS profiling for inhibitors of Plasmodium falciparum proliferation (AID 504749); note: nearly all actives have a fitted effect of over 60% in size; note: potency is the fitted concentration of half-maximal effect;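 for activity, negative = inhibition: 0% = DMSO vehicle and full inhibition = artemisinin control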; conditions: P. falciparum in erythrocytes, SYBR Green DNA, 72 h; series mostly up to 28.7 µM
# How it was run: as §1
# [18] = Stat Signaling Pathway (AID 446; active = well fitted curve in either direction with a large enough effect, not every such curve was filed as active;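 note: ME-180 cervical cancer cells given 40 pM IL-6 alongside compound; SIE-controlled beta-lactamase reporter measured as 460/530 nm FRET emission ratio; % is set by controls: 0 for no effect and ±100 for the full control effect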)
# How it was run: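 FRET read-out (405 nm excitation, 460/530 nm emission) of a beta-lactamase reporter under a STAT-inducible element in ME-180 cervical carcinoma cells. Cells with compound receive 40 pM IL-6 for 5 h. Values are normalised to AC90 stimulation and AC90 JAK-inhibitor controls.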
# [19] = NFAT Signaling Pathway (AID 444; active = well fitted curve in either direction with a large enough effect, not every such curve was filed as active;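 note: carbachol stimulus at about its EC50 of 1 µM final; % is set by controls: 0 for no effect and ±100 for the full control effect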); conditions: Jurkat NFAT-bla M1, carbachol, beta-lactamase ratio, 5 h; at 17.2 µM (top of the series)
# How it was run: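 Read-out: CCF4 FRET ratio (460 nm/530 nm) after 1 h RT dye loading, used for %activity and AC50 from titration series. Cells: Jurkat NFAT-β-lactamase/M1 line, treated with compound plus 1 uM carbachol for 5 h, 37 °C.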
# [20] = measured here: cell count channel max response
# [21] = measured here: lipid channel max response
# Sequence of Ubiquitin carboxyl-terminal hydrolase 1 (Homo sapiens) (O94782 whole entry, looked up): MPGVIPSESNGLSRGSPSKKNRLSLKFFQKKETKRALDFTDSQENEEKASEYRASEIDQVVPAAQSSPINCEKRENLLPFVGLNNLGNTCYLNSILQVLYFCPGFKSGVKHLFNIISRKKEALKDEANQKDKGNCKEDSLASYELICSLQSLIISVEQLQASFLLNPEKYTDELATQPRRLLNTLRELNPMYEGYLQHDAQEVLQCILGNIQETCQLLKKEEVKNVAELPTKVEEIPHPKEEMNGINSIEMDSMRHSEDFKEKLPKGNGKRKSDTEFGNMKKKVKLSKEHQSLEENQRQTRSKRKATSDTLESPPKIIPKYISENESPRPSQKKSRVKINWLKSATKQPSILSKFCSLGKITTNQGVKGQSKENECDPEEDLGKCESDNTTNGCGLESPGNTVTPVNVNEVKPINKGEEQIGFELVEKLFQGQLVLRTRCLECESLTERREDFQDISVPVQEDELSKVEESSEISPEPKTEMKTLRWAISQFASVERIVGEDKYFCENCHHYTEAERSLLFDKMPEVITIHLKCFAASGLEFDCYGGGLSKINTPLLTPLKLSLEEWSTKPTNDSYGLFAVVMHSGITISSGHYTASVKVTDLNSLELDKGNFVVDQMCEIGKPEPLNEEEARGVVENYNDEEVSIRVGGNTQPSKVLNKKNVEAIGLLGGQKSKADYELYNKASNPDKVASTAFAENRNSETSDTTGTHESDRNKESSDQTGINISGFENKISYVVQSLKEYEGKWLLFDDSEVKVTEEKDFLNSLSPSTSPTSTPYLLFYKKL
# Sequence of Glucocorticoid receptor (Homo sapiens) (P04150 whole entry, looked up, the tested form may be a part): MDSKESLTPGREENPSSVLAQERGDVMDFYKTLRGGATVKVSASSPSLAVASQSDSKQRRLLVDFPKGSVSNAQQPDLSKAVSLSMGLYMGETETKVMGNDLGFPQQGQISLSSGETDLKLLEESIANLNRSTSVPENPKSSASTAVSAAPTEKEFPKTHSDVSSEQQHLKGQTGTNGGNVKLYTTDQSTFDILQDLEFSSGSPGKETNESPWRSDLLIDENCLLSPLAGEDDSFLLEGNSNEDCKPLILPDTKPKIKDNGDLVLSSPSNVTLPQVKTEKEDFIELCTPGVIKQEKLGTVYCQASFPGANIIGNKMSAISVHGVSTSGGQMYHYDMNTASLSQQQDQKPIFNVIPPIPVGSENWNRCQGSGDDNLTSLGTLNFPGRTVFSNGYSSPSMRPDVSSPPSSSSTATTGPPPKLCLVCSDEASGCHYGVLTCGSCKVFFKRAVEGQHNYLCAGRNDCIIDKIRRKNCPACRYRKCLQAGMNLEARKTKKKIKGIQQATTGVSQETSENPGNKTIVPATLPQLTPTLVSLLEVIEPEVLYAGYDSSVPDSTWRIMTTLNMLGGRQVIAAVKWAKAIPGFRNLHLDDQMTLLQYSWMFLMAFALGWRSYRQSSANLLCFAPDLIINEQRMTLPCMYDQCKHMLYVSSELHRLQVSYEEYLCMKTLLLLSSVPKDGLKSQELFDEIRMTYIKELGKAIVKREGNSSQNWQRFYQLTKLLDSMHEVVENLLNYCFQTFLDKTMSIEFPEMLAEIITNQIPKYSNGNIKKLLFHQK
# Sequence of ATP-dependent 6-phosphofructokinase (Trypanosoma brucei brucei) (O15648 whole entry, looked up): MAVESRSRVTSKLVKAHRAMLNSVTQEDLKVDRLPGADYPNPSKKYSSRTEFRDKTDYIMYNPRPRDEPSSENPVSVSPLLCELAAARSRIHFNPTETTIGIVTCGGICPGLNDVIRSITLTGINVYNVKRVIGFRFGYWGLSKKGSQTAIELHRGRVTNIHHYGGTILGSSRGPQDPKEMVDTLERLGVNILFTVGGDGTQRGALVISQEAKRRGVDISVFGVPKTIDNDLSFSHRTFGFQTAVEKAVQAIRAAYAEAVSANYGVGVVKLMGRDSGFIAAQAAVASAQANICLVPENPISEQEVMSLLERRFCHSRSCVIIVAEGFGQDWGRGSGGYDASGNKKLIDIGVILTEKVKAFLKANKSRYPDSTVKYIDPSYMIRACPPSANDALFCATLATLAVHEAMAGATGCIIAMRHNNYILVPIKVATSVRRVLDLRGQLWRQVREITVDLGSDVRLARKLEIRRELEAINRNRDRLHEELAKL
# Sequence of 3',5'-cyclic-AMP phosphodiesterase 4B (Homo sapiens) (Q07343 whole entry, looked up): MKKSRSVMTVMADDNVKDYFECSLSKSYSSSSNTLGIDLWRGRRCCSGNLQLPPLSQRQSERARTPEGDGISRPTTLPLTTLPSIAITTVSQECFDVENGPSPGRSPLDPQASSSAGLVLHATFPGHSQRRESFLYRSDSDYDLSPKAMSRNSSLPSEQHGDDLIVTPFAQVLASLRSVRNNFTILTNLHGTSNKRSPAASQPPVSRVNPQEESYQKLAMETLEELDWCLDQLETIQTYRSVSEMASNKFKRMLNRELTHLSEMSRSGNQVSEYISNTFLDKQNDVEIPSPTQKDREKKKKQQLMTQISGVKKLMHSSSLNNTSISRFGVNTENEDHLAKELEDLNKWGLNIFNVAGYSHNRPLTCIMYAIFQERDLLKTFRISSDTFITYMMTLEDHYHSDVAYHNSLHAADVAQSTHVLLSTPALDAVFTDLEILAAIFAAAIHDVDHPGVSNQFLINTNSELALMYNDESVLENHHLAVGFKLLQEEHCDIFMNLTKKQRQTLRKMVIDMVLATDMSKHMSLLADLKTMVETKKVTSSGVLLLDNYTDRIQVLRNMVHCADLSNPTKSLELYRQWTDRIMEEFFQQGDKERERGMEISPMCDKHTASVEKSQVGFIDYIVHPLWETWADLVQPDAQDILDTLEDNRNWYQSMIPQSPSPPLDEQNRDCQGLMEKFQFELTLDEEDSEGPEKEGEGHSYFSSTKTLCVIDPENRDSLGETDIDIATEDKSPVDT
# Sequence of Cytochrome P450 1A2 (Homo sapiens) (P05177 whole entry, looked up): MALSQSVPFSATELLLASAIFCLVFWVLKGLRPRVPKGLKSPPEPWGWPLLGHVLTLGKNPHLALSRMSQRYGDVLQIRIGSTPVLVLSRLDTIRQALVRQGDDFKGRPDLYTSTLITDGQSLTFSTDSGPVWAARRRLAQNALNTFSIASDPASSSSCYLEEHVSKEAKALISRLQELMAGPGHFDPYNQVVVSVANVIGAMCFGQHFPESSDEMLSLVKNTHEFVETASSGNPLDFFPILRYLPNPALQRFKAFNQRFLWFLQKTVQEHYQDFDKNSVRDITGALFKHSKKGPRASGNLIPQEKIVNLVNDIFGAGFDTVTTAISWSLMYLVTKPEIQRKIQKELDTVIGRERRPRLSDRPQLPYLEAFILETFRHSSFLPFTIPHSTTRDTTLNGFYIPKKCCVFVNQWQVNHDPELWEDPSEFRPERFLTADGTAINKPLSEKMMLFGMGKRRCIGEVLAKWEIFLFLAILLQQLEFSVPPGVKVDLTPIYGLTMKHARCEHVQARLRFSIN
# Sequence of Luciferin 4-monooxygenase (Photinus pyralis) (P08659 whole entry, looked up): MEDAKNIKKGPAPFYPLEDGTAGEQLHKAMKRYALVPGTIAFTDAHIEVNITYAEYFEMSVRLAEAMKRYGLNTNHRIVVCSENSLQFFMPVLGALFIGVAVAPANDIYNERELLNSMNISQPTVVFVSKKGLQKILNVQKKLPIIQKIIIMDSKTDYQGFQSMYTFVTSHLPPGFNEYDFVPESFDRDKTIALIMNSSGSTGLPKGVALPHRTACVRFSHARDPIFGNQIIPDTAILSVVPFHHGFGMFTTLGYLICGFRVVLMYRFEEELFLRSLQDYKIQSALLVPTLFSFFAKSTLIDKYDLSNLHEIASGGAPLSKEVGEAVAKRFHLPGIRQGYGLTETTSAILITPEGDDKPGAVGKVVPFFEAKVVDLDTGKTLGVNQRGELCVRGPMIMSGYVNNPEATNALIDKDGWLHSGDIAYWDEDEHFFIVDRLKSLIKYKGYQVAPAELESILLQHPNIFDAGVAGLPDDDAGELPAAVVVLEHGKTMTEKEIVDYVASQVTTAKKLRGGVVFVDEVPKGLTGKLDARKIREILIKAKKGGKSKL
# Sequence of Cytochrome P450 3A4 (Homo sapiens) (P08684 whole entry, looked up): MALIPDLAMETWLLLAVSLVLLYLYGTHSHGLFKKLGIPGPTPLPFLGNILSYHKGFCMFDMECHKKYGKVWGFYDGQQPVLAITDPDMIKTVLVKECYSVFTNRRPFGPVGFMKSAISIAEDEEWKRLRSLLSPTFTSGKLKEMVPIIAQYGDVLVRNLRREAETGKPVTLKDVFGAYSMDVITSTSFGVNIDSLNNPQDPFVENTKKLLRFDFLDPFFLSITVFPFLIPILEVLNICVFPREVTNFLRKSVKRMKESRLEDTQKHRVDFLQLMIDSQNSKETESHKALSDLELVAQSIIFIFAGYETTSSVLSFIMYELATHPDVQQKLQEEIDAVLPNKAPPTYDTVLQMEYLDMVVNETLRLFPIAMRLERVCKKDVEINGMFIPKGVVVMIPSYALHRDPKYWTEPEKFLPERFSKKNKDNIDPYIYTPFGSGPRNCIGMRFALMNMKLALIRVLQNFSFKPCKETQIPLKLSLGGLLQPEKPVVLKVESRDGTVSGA
smiles,measurement,setting,value
O=c1ccc2cc(O[C@H]3O[C@@H](CO)[C@@H](O)[C@@H](O)[C@@H]3O)c(O)cc2o1,Potency,[1],> 20.6 µM (inactive)
same,Potency,[2],> 20.6 µM (inactive)
same,outcome,[3],inactive
same,"activity change, negative = inhibition",[4]; at 25.7 µM (top of the series),-1.03% (inactive)
same,max response,[4]; [20],1.01%
same,max response,[4]; [21],0.833%
same,Potency,[5],inactive
same,Potency,[6],inactive
same,Potency,[7],inactive
same,Potency,[8],inactive
same,"activity, negative = inhibition",[9]; parasite line A,3.87% (inactive)
same,"activity, negative = inhibition",[9]; parasite line B,-4.9% (inactive)
same,Potency,[10],inactive
same,Potency,[11],inactive
same,Potency,[12],inactive
C[C@@H]1O[C@H](O[C@@H]2CC[C@@]3(C=O)[C@H]4CC[C@@]5(C)[C@@H](C6=CC(=O)OC6)CC[C@@]5(O)[C@@H]4CC[C@]3(O)C2)C[C@H](O)[C@@H]1O,Potency,[13],inactive
same,Potency,[1],> 20.6 µM (inactive)
same,Potency,[2],> 20.6 µM (inactive)
same,outcome,[3],inactive
same,Potency,[14],inactive
same,Potency,[15],inactive
same,"activity change, negative = inhibition",[4]; at 25.7 µM (top of the series),-0.93% (inactive)
same,max response,[4]; [20],-14.4%
same,max response,[4]; [21],-15.6%
same,Potency,[16],inactive
CNC(=O)Oc1ccc2c(c1)[C@@]1(C)CCN(C)C1N2C (some centres undefined),"activity change, negative = inhibition",[4]; at 57.5 µM (top of the series),4.58% (inactive)
same,max response,[4]; [20],3.75%
same,max response,[4]; [21],14.3%
same,Potency,[16],inactive
CCC(C)C1O[C@]2(C=CC1C)CC1CC(C/C=C(\C)[C@H](OC3CC(OC)C(O[C@H]4CC(OC)[C@@H](O)C(C)O4)C(C)O3)[C@@H](C)/C=C/C=C3\COC4C(O)C(C)=C[C@H](C(=O)O1)[C@@]34O)O2 (some centres undefined),"activity change, negative = inhibition",[4]; at 57.5 µM (top of the series),-5.38% (inactive)
same,max response,[4]; [20],-1.86%
same,max response,[4]; [21],-6.99%
same,Potency,[5],inactive
same,Potency,[6],inactive
same,Potency,[7],inactive
same,Potency,[9]; parasite line A,4.47 µM (active)
same,Potency,[9]; parasite line B,8.91 µM (active)
same,Potency,[17],11.2 µM (active)
same,Potency,[10],inactive
same,Potency,[11],8.91 µM (active)
C[C@@]12CC[C@H](O)C[C@@H]1CC[C@H]1[C@@H]2C[C@@H](O)[C@]2(C)[C@@H](C3=CC(=O)OC3)CC[C@]12O,Potency,[13],inactive
same,outcome,[18],inactive
same,Potency,[1],> 20.6 µM (inactive)
same,Potency,[2],> 20.6 µM (inactive)
same,outcome,[3],inactive
same,"activity change, negative = inhibition",[4]; at 25.7 µM (top of the series),-4.23% (inactive)
same,max response,[4]; [20],-5.31%
same,max response,[4]; [21],-9.41%
O=C1CCCC2[C@@H]3CCCN4CCC[C@@H](CN12)C34 (some centres undefined),"activity change, negative = inhibition",[4]; at 57.5 µM (top of the series),4.15% (inactive)
same,max response,[4]; [20],4.45%
same,max response,[4]; [21],7.09%
same,Potency,[16],inactive
O=C1CC2OCC=C3CN4CC[C@]56c7ccccc7N1[C@H]5[C@H]2C3C[C@H]46 (some centres undefined),"activity change, negative = inhibition",[4]; at 57.5 µM (top of the series),9.09% (inactive)
same,max response,[4]; [20],14.5%
same,max response,[4]; [21],20.7%
same,Potency,[16],inactive
COc1cc(C2c3cc4c(cc3C(O)[C@H]3COC(=O)C23)OCO4)cc(OC)c1OC (some centres undefined),"activity change, negative = inhibition",[4]; at 57.5 µM (top of the series),6.7% (inactive) and 5.22% (inactive)
same,max response,[4]; [20],-4.29% and 22%
same,max response,[4]; [21],2.15% and 29.3%
same,Potency,[16],inactive
COc1ccc(C(=O)OC2C[C@H]3CC[C@@H](C2)N3C)cc1OC (some centres undefined),"activity change, negative = inhibition",[19],-18.9% (inactive)
same,outcome,[18],inactive
same,Potency,[1],> 20.6 µM (inactive)
same,Potency,[2],> 20.6 µM (inactive)
same,outcome,[3],inactive
same,Potency,[14],inactive
same,"activity change, negative = inhibition",[4]; at 25.7 µM (top of the series),0.262% (inactive)
same,max response,[4]; [20],-3.69%
same,max response,[4]; [21],-3.27%
same,Potency,[16],inactive
C[C@H]1CC[C@@]2(NC1)O[C@@H]1C[C@H]3[C@@H]4CC=C5C[C@@H](O)CC[C@]5(C)[C@@H]4CC[C@]3(C)[C@@H]1[C@@H]2C,"activity change, negative = inhibition",[19],7.82% (inactive)
same,outcome,[18],inactive
same,Potency,[1],> 20.6 µM (inactive)
same,Potency,[2],> 20.6 µM (inactive)
same,outcome,[3],inactive
same,"activity change, negative = inhibition",[4]; at 25.7 µM (top of the series),-1.61% (inactive)
same,max response,[4]; [20],0.522%
same,max response,[4]; [21],-7.85%
same,Potency,[16],inactive
